Hit rate of the full screen: of about 1,400 compounds, about 380 (27%) were called active. The list shows a part of the results. A number with no mark means an inactive call.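 The calls were made as follows: active = mean inhibition above 50% across duplicate retests at 10 µM; inactive = the rest.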

For 105 compounds, inhibition results are on record in PubChem BioAssay AID488841 (Sanford-Burnham Center for Chemical Genomics, 2010).

This assay is described as follows: yeast NALP1 reporter signal suppression – S. cerevisiae, luminescence, single concentration, NALP1 inhibitor project, confirmation (AID 488841).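 Also: plate controls were DMSO in galactose medium for no effect and cells in plain SD medium for full effect.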 Conditions: S. cerevisiae NALP1/ASC/Caspase-1 reporter, beta-gal luminescence; at 10 µM; active compounds read high.
For the compound `Cc1cccnc1NC(=O)c1ccccc1NC(=O)C(C)(C)C`, the inhibition is 36.7%.

On to `CCOc1ccccc1N1CCN(C(=O)CCCc2nc3ccccc3s2)CC1`, for which the inhibition is 52.9% (active).

`CCOC(=O)c1sc(=S)n(-c2ccc(OC)cc2)c1C`: the inhibition is 38.4%.

Take `CCCCNC(=O)COC(=O)c1ccc(Cl)c(S(N)(=O)=O)c1`: the inhibition is 25.9%.

Take `CNC(CC(=O)c1ccc([N+](=O)[O-])cc1)C(Cl)(Cl)Cl` (stereo not given): the inhibition was 47.5%.

`C=C(C)C(=O)Nc1nnc(-c2cccs2)s1`: the inhibition was 55.5% (active).

With `CNC(=O)c1ccsc1NC(=O)c1sc2ccccc2c1Cl`, the inhibition was 33.5%.

Take `Cc1ccccc1N=C/C=C1\N(C)c2ccccc2C1(C)C`: the inhibition is 31.9%.

With `CCOC(=O)c1c(C)n(C)c2ccc(OC)c(NC(=O)CN3CCN(C4CCCCC4)CC3)c12`, the inhibition was 23.2%.

Consider `COC(=O)C(CCSC)NC(=O)Cn1ncc2c(=O)oc3ccccc3c21` (stereo not given), for which the inhibition was 35.1%.

`O=C(COc1ccccc1Cl)NCCC1=CCCCC1`: the inhibition was 38.7%.

Take `O=C(CSc1nnnn1C1CCCCC1)N1c2ccccc2Sc2ccccc21`: the inhibition was 35.8%.

`O=C(CCNC(=O)c1ccccc1Cl)Nc1ccc2c(c1)OCO2`: the inhibition was 22.9%.

For `CC[N+]1(CC)CC2=Cc3c(ccc4ccccc34)CC2C1` (stereo not given), the inhibition is 14.5%.

Regarding `Cc1cc(C(C)(C)C)cc(S(=O)(=O)Nc2ccc(O)c(C(=O)O)c2)c1C`, the inhibition is 24.9%.

As for `O=C(Nc1nc(-c2ccccn2)cs1)c1ccc(Cl)s1`, the inhibition was 24.1%.

`CCc1ccc(OCCNC(=O)OCc2ccccc2)cc1`: the inhibition is 48.8%.

In the case of `Cc1[nH]n(-c2ccccc2)c(=O)c1C(C[N+](=O)[O-])c1ccc(Br)cc1` (stereo not given), the inhibition was 66.2% (active).

`COc1cccc(C2c3c(-c4ccccc4O)n[nH]c3C(=O)N2Cc2ccco2)c1` (stereo not given): the inhibition is 29.4%.

With `COc1ccc(Nc2cc(C)c3ccc(O)cc3n2)cc1`, the inhibition was 89.7% (active).

As to `c1csc(CNc2nc3ccccc3n2CCN2CCOCC2)c1`, the inhibition is 33.5%.

Take `CCOC(=O)N/N=C/c1ccc(N(CC)CC)cc1O`: the inhibition is 52.4% (active).

As for `CC(C)Oc1ccc(OCCNC2CCCC2)cc1`, the inhibition was 35.8%.

Consider `Cc1ccc(C(=O)NCCc2cccc(Cl)c2)cc1[N+](=O)[O-]`, for which the inhibition is 53.2% (active).

Take `CCOC(=O)N1CCC(=NNS(=O)(=O)c2cccc([N+](=O)[O-])c2)CC1`: the inhibition was 24%.

On to `O=C(c1ccccc1-c1ccccc1)N1CCN(c2ccccn2)CC1`, for which the inhibition was 29.1%.

`CN(C)c1ccc(N/C=C/C(=O)c2ccccc2)cc1`: the inhibition was 35.4%.

For `Cc1nnc(-c2ccccc2)o1`, the inhibition was 31.1%.

Take `c1cc2c3c(cccc3c1)NC1(CCCCCC1)N2`: the inhibition was 13.9%.

As for `O=C(CCNc1n[nH]c(=O)[nH]c1=O)N/N=C/c1ccc(C(F)(F)F)cc1`, the inhibition was 26.9%.

Turning to `COc1cc(/C=C2\SC(=Nc3ccc(F)cc3)N(c3ccc(F)cc3)C2=O)ccc1OCC(=O)O`, the inhibition is 26.6%.

For `O=C1NC(c2ccccc2)Nc2c1sc(=S)n2-c1ccccc1` (stereo not given), the inhibition was 25.1%.

On to `Clc1cccc(OCCN2CCN(CCOc3cccc(Cl)c3)CC2)c1`, for which the inhibition was 60.4% (active).

For the compound `C=CCOc1ccc2ccccc2c1/C=N/O`, the inhibition is 52.7% (active).

As to `C=CCn1c(=O)c2ccc(C(=O)NCc3ccccc3)cc2n(Cc2ccccc2Cl)c1=O`, the inhibition is 27%.

For `CCN(CC)c1ccc(N=Cc2ccc([N+](=O)[O-])o2)cc1`, the inhibition was 64.2% (active).

Consider `O=C(Nc1cccc(-c2cn3ccccc3n2)c1)c1cccc(Cl)c1`, for which the inhibition is 39.9%.

As for `Fc1ccc(N2CCN(Cc3cnc(Oc4ccc(Br)cc4)s3)CC2)cc1`, the inhibition is 25.8%.

As to `c1ccc(-c2c[nH]c3[n+]2CCCCC3)cc1`, the inhibition was 26.2%.

Regarding `OCCN(CCO)c1ncnc2c1oc1ccc(Br)cc12`, the inhibition was 31.3%.

Turning to `CC(C)Oc1ccc2c(=O)c(-c3ccccc3)coc2c1`, the inhibition was 66.2% (active).

For the compound `Cc1ccc(C(=O)CCC(=O)O)cc1`, the inhibition is 37%.

Regarding `O=C(Nc1cccc(-c2nc3ncccc3o2)c1)c1cc2ccccc2o1`, the inhibition is 46.4%.

For the compound `COc1ccccc1OCCCCN1CCN(c2ccccc2OC)CC1`, the inhibition was 17.7%.

Consider `Clc1ccc(CO/N=C2\CCCc3nonc32)c(Cl)c1`, for which the inhibition is 44.9%.

Regarding `COc1ccc(NC(=O)c2ccc(C)cc2)c(OC)c1`, the inhibition was 37.7%.

In the case of `COC(=O)c1ccccc1NC(=O)C1CCCN(S(=O)(=O)c2ccc(OC)cc2)C1` (stereo not given), the inhibition was 66.3% (active).

`CC(C)C(=O)N(Cc1ccccc1)c1ccccn1`: the inhibition is 19.8%.

For `O=C(CCN1C(=O)c2ccccc2C1=O)N1CCN(C2c3ccccc3-c3ccccc32)CC1`, the inhibition was 18.4%.

In the case of `CC(/C=N/NC(=O)CSc1ccccn1)=C\c1ccc(C(C)C)cc1`, the inhibition was 26.2%.

For `Cc1cccc2sc(N(CCCN(C)C)C(=O)CCS(=O)(=O)c3ccccc3)nc12`, the inhibition is 69.6% (active).

For `CCOc1ccccc1NC(=O)/C=C/C(N)=O`, the inhibition was 59.6% (active).

Consider `COc1ccc(/C=C(/C(=O)c2cccs2)N2C=CC=CC2=C(C#N)C#N)cc1`, for which the inhibition was 38.4%.

As to `COc1ccc(C(=O)Nc2ccc(S(=O)(=O)Nc3nccc(C)n3)cc2)cc1OC`, the inhibition was 31.2%.

For the compound `Cc1cc(=O)oc2cc(OCC(=O)N3CCN(C(=O)c4ccco4)CC3)ccc12`, the inhibition was 21.1%.

Turning to `N#Cc1ccc(NC(=O)Nc2ccc(Cl)cc2)cc1`, the inhibition is 67% (active).

Take `CCCCC(CC(O)COCCC)c1n[nH]c(=S)n1-c1ccccc1` (stereo not given): the inhibition was 44.8%.

For `CC1=NN(c2ccc(C)cc2C)C(=O)C1C(c1cccc(O)c1)C1C(=O)N(c2ccc(C)cc2C)N=C1C` (stereo not given), the inhibition was 38%.

For the compound `O=C(c1ccc(F)cc1)c1cn(Cc2ccc(F)cc2)c2cc3c(cc2c1=O)OCCO3`, the inhibition was 26.4%.

On to `O=[N+]([O-])c1ccc(NC(=S)NCCc2ccc(F)cc2)cc1`, for which the inhibition was 85.5% (active).

With `Cc1cccc(C)c1OCC(=O)Nn1c(=O)[nH]c2ccccc2c1=O`, the inhibition was 32.6%.

With `CCOC(=O)c1ccc(NC(=O)c2nccnc2C(=O)O)cc1`, the inhibition was 18.4%.

For the compound `COCc1cc(=O)[nH]c(/N=C(\N)Nc2cccc(C)c2)n1`, the inhibition is 21.6%.

With `CSc1ccc(/C=C/C(=O)c2ccc(O)cc2)cc1`, the inhibition was 61.5% (active).

For `Cc1ccc(Cn2nnnc2CN2CCC(c3nc4ccc(Cl)cc4[nH]3)CC2)cc1`, the inhibition was 34.2%.

As to `COc1ccccc1N1CCN(CCCCCCOc2ccc(F)cc2)CC1`, the inhibition was 63.4% (active).

As to `CCOc1ccc(CNC(=O)c2cc3oc4ccccc4c3n2C)cc1`, the inhibition was 7.2%.

As for `CCN1/C(=C/c2ccc3ccc(C)cc3[n+]2CC)Sc2ccccc21`, the inhibition was 21.4%.

Turning to `COc1cccc(CNc2ccc3c(c2)CCC3)c1`, the inhibition was 34.2%.

Take `CC1CCCN(CCOCCSc2ccccc2)C1` (stereo not given): the inhibition is 39.5%.

Take `CCn1c(=O)cc(SCC(=O)N2CCN(C3CCCCC3)CC2)c2ccccc21`: the inhibition was 32.6%.

Regarding `CC(C)(C)C1=CC(=O)C(=O)C(C(C)(C)C)=C1`, the inhibition is 20%.

On to `COc1ccc(OCC(=O)NC(=S)N2CCCc3ccccc32)cc1`, for which the inhibition was 28.5%.

As to `Cc1ccc(Cl)cc1N1CCN(S(C)(=O)=O)CC1`, the inhibition is 39.6%.

As to `COc1ccc2c(c1)NC(=O)CC(c1ccccc1)=N2`, the inhibition was 43.5%.

On to `O=C(N/N=C\c1cccc([N+](=O)[O-])c1O)C1COc2ccccc2O1` (stereo not given), for which the inhibition was 56.7% (active).

For the compound `CC(C)CCN(C(=O)Nc1ccccc1)C(C)c1cccs1` (stereo not given), the inhibition was 29.9%.

As for `Cc1nc(N)sc1N=Nc1ccc(Br)cc1`, the inhibition was 50.6% (active).

For `CC1CCN(C(=O)/C=C/c2ccc(C(C)(C)C)cc2)CC1`, the inhibition was 54.6% (active).

On to `CC(NC(=O)c1ccc(F)cc1)C(=O)NC1=NCCS1` (stereo not given), for which the inhibition was 22.1%.

Consider `O=C(CCc1nc2ccccc2s1)Nc1ccccc1`, for which the inhibition is 77.9% (active).

As to `S=c1[nH]nc(-c2ccco2)n1/N=C/c1cccc(Cl)c1Cl`, the inhibition is 56% (active).

On to `CCSc1nnc(NC(=O)c2ccccc2)s1`, for which the inhibition is 83.2% (active).

In the case of `C=C(C)C1Cc2c(C)nn(-c3ccccn3)c2C1` (stereo not given), the inhibition is 2.3%.

On to `COc1ccc(CNC(=O)CCNS(=O)(=O)c2ccc(C)cc2)cc1`, for which the inhibition is 19.6%.

Turning to `CCn1nccc1C(=O)Nc1ccc(Cl)cn1`, the inhibition was 35.4%.

`Cc1ccc(-n2c(Cl)c(Cl)nc(Cl)c2=O)cc1`: the inhibition is 100% (active).

As to `CCSc1nnc(-c2cnn(-c3ccccc3)c2-n2cccc2)n1C`, the inhibition is 26.1%.

On to `N#Cc1cccc(N=Cc2c(O)ccc3ccccc23)c1`, for which the inhibition was 24.8%.

As to `Cc1cc(N2CCOCC2)n2ncc(-c3ccccc3)c2n1`, the inhibition is 46.7%.

As for `c1ccc(-c2c(-c3ccccc3)n(Cc3ccco3)c3ncnc(NCCCn4ccnc4)c23)cc1`, the inhibition was 38%.

As for `O=C(O)C1CCN(C(=O)c2csc(-c3ccc4c(c3)CCO4)n2)CC1`, the inhibition was 22.9%.

In the case of `O=C1OC(/C=C/c2ccc(Cl)cc2)=NC/1=C/c1ccco1`, the inhibition was 36.4%.

Consider `CCC(=O)Nc1cccc(-c2nc3ccccc3o2)c1`, for which the inhibition is 69.3% (active).

Turning to `CS(=O)(=O)c1nc(-c2ccco2)cc(C(F)(F)F)n1`, the inhibition is 81.3% (active).

In the case of `COc1ccc(N2C(=O)C3[C@@H](C2=O)C2(Cl)C(Cl)=C(Cl)C3(Cl)C2(OC)OC)cc1` (stereo not given in full), the inhibition is 42%.

For `C1CCC(C(CC2CCCCN2)C2CCCCC2)CC1` (stereo not given), the inhibition was 54.6% (active).

Regarding `Cc1ccc(Nc2nc(N)c([N+](=O)[O-])c(NCc3ccco3)n2)cc1C`, the inhibition is 60.3% (active).

Turning to `CC(C)c1nc2sc3c(=O)[nH]cnc3c2c2c1CCC2`, the inhibition was 22%.

As to `COc1ccccc1N1C(=O)C2CCC(c3ccccc3)CC2C1=O` (stereo not given), the inhibition is 40.1%.

In the case of `C/C(=N\NC(=O)Cc1csc(N2CCOCC2)n1)c1ccccc1`, the inhibition is 24.6%.

`CCCc1cc(C(=O)Nc2ccc(F)cc2F)no1`: the inhibition was 36.5%.

Consider `COc1ccc(C(=O)/C=C/c2ccc(OC)c(CN3CCOCC3)c2)cc1`, for which the inhibition was 63.4% (active).

Turning to `COC(=O)c1cc(=O)n(-c2ccc(F)cc2)c(=Nc2ccc(F)cc2)s1`, the inhibition is 33.2%.

As for `CN(C)CCCN(C(=O)CCOc1ccccc1)c1nc2c(F)cccc2s1`, the inhibition is 64.8% (active).
